CYP2C9 activ: human CYP2C9 activators, primary screen, biochemical, luminescence; Cytochrome P450 2C9 (Homo sapiens), P11712; hit rate 1.4% among 96,000; activation factor at 5 µM; recombinant CYP2C9, luciferin-H conversion; stronger effect = higher value; factor 1 = untreated enzyme, 0 = blocked;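 active = activation factor of 2 or more for CYP2C9 at a 5 µM dose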
CYP2C19 inhib: blockers of cytochrome P450 2C19 activity – biochemical, luminescence, ADME assay, primary screen; P33261; CYP2C19 Supersomes, luciferin-H EGE luminescence, 30 min; inhibition, % at 5 µM; hit rate 21% among 96,000; AID 778, 2007;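 active = CYP2C19 inhibition above a set limit at 5 µM in the primary screen, cut at about 50% in these data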
Target sequence (P33261 whole entry, looked up): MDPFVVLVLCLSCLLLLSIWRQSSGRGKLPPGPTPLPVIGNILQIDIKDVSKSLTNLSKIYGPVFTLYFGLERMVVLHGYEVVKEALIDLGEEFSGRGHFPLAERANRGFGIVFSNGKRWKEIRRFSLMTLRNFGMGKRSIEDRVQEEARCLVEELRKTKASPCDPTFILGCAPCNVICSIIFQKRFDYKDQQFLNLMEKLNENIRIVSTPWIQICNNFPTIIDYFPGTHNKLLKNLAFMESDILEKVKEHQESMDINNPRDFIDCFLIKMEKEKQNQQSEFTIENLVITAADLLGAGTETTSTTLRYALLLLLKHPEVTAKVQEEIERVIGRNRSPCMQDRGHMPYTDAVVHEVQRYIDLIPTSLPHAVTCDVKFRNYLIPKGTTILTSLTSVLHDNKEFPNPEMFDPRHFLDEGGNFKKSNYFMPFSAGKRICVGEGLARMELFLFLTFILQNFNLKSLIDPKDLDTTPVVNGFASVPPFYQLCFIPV
D1 allo mod: D1 CRE-luciferase signal change, two-sided – cell-based, HEK293 D1, dopamine EC30, D1 allosteric modulator project, primary screen. dopamine EC30 potentiation; actives deviate in either direction. hit rate 5.9% among 58,000. B-score at 10 µM. D(1A) dopamine receptor (Homo sapiens), P21728. AID 641, 2007;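 active = luminescence count or its row- and column-corrected plate score outside the 99.7% band of the plate's sample wells, on either side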
CYP2C19 activ: human CYP2C19 activators, primary screen, biochemical, luminescence; Cytochrome P450 2C19 (Homo sapiens), P33261; recombinant CYP2C19, luciferin-H EGE luminescence; stronger effect = higher value; 0 = fully inhibited enzyme, 1 = untreated enzyme; activation factor at 5 µM; 96,000 tested, under 10 active; AID 1025, 2008;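 active = activation factor of at least 2 at 5 µM in the primary screen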
CYP2C9 inh: blockers of cytochrome P450 2C9 activity – biochemical, luminescence, ADME assay, primary screen. CYP2C9 Supersomes, luciferin-H conversion. inhibition, % at 5 µM. hit rate 20% among 96,000. AID 777, 2007;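 active = blocking of liver enzyme CYP2C9 beyond about 50% at 5 µM, limit read from the data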
DAT uptake mod: changed hDAT dopamine uptake under cocaine IC80, either direction, primary screen, cocaine antagonist project, cell-based, LLC-PK1 hDAT, [14C]-dopamine uptake, MLSMR; Sodium-dependent dopamine transporter (Homo sapiens), Q01959; LLC-PK1 hDAT cells, [14C]-dopamine uptake with cocaine IC80; actives deviate in either direction; B-score at 10 µM; hit rate 1.3% among 110,000; AID 449768, 2010;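 active = Z score or B-score, a plate-position-corrected score, falls beyond the plate's 99.7% confidence bounds, in either direction; inactive = both scores lie inside the 99.7% bounds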
A number is an active result; . = inactive; / = not tested or not shown. Most compounds without a hit are left out; they make up all but 28% or so of the library.

SMILES | CYP2C9 activ | CYP2C19 inhib | D1 allo mod | CYP2C19 activ | CYP2C9 inh | DAT uptake mod
COCCNC(=O)c1cc2oc3ccccc3c2n1C | . | 90 | / | . | 79 | .
CCc1ccc(-c2cc(C(=O)N3N=C(C(F)F)CC3(O)C(F)F)c3ccccc3n2)cc1 (configuration not stated) | . | . | / | . | 78 | .
COc1ccc(Br)cc1-c1noc(-c2ccccc2)n1 | . | . | . | . | . | .
Cc1onc(-c2ccccc2Cl)c1C(=O)N1CCN(c2nc3ccccc3s2)CC1 | . | 96.3 | / | . | 91.6 | .
Cc1cc(C)nc(SCC(=O)Nc2ccc(S(=O)(=O)NC(C)(C)C)cc2)n1 | . | . | / | . | 58 | .
Cn1c(SCC(N)=O)nnc1C1CCN(S(=O)(=O)c2ccccc2C(F)(F)F)CC1 | 2 | . | . | . | . | .
Cc1cccc(S(=O)(=O)Nc2cccc3c2C(=O)c2ccccc2-3)c1 | . | . | / | . | 58.6 | .
Cc1cc(C)cc(N(CC(=O)N2CCOCC2)S(=O)(=O)c2ccccc2)c1 | / | / | / | / | / | .
COc1cc2c(cc1OC)CN(C(=O)NS(=O)(=O)c1ccc(C)cc1)CC2 | . | . | . | . | . | .
COc1ccc(Br)cc1S(=O)(=O)N1CCOCC1 | . | . | . | . | . | .
O=C(c1ccccc1)c1ccc(OCC(O)CN2CCN(S(=O)(=O)N3CCCCC3)CC2)cc1 (configuration not stated) | . | 85 | / | . | 98 | .
COc1cc(/C=N/NC(=O)Nc2cccc3nsnc23)cc(OC)c1OC | . | . | / | . | 56 | /
CCN(CC)CCOC(=O)c1cccc(Cl)c1 | . | . | . | . | . | .
O=C(COC(=O)c1cccc(Oc2ccccc2)c1)NCc1ccco1 | . | . | / | . | . | .
Cc1ccc(C(=O)OCC(=O)Nc2ncc(Cl)cc2Cl)cc1NC(=O)c1ccco1 | . | 92 | / | . | 69 | .
CCOc1ccc(C=O)cc1CN1CCCCC1 | . | . | / | . | . | .
O=C(NC1=NC2CCCCC2N1)c1ccccc1 (configuration not stated) | . | . | -5.4 | . | . | .
CCn1ncc(Cl)c1C(=O)NC(C)c1ccccc1 (configuration not stated) | . | 62 | . | . | . | .
O=C(Cn1nnc(-c2ccccc2F)n1)NCCc1ccccc1 | . | 70 | . | . | . | .
COC(=O)C1=C(C(=O)OC)[C@@H]2N(C)c3ccccc3[C@@]23C[C@@H](C(=O)OC)N(C(=O)C2CCC2)C3=N1 | / | / | / | / | / | .
CCOC(=O)c1c(C)n(-c2ccc(OC)cc2)c2c(C/C(C)=N/O)c(Br)c(OC)c(O)c12 | . | . | / | . | . | .
OCCN(Cc1ccccc1)CC1CCCCC1 | . | . | . | . | . | .
O=S(=O)(c1cccc(C(F)(F)F)c1)N1CCC(c2cc(-c3cccc4ccccc34)n[nH]2)CC1 | . | . | / | . | . | .
COc1ccc(N2C(=O)C3CCCN3C2c2ccc(Cl)cc2)cc1 (configuration not stated) | . | . | . | . | . | .
Cc1ccc(-c2nn3c(C)nnc3c3ccccc23)cc1S(=O)(=O)N(C)CCO | . | . | / | . | 85.5 | .
SMILES | CYP2C9 activ | CYP2C19 inhib | D1 allo mod | CYP2C19 activ | CYP2C9 inh | DAT uptake mod
CCOC(=O)C1=C(C)C(c2ccccc2OC)NC(=S)N1 (configuration not stated) | . | 53 | / | . | . | /
CCCc1nnc(NC(=O)Cn2c(=O)sc3ccccc32)s1 | . | 64.0 | . | . | 74.8 | .
CCN(CC)S(=O)(=O)N1CCC(C(=O)NC2CCCc3ccccc32)CC1 (configuration not stated) | / | / | . | / | / | .
CCCC(c1nnnn1C(C)(C)CC)N(Cc1ccco1)Cc1cc2ccc(OC)cc2[nH]c1=O (configuration not stated) | . | . | / | . | . | .
CN(c1ccccc1C(=O)O)S(=O)(=O)c1ccc2c3c(cccc13)C(=O)N2 | / | / | . | / | / | .
COc1ccc(OC)c(C(=O)CSc2nnc(-c3cccs3)n2C)c1 | . | 97 | . | . | . | .
CCOC(=O)c1c(-c2ccc(C)o2)csc1NC(=O)CSc1nnc(C)s1 | . | 88 | . | . | 96 | .
CC(=O)C(Cc1cnc(Cl)s1)(Cc1cnc(Cl)s1)C(C)=O | . | 69 | / | . | . | .
CCCOc1ccc(S(=O)(=O)NCCN2CCOCC2)c2ccccc12 | . | 99 | . | . | . | .
Cc1nn(-c2ccc(Cl)cc2)c(N)c1C(O)(CSc1nccn1C)C(F)(F)F (configuration not stated) | . | 74.8 | . | . | 87.4 | .
O=C(Nc1nc(-c2ccc(Cl)s2)cs1)c1cccs1 | . | 54 | . | . | 85 | .
COc1ccccc1-n1c(CNC(=O)c2ccco2)nnc1SCC(=O)Nc1cc(C)ccc1C | 2 | . | . | . | . | .
CCN(C(=O)Cc1ccc(Br)cc1)C1CCCCC1 | . | . | / | . | . | .
Cc1ccc(NS(=O)(=O)c2ccc(NC(=O)c3ccc(Br)o3)cc2)c(C)c1 | . | . | / | . | 66.8 | .
CCOc1cc(N)c(Cl)cc1C(=O)NCC1CN(Cc2ccc(F)cc2)CCO1 (configuration not stated) | / | / | / | / | / | .
COc1ccc(C(=O)c2cn[nH]c2-c2cc(Cl)ccc2O)cc1 | . | 98 | . | . | 92 | .
CC(C)CN(CC(C)C)C(=O)Cc1coc2ccc3ccccc3c12 | . | . | / | . | . | .
Cc1cc(=O)[nH]c(N2CCc3ccccc3C2)n1 | . | . | / | . | . | .
O=C(Cc1ncc(C(F)(F)F)cc1Cl)N1CCN(c2ccccn2)CC1 | . | . | / | . | . | .
Fc1ccc(CNc2nc3ccccc3n3cnnc23)cc1 | . | . | / | . | . | .
O=C(Nc1ccccc1C(=O)NCc1ccc(Cl)cc1)c1ccco1 | . | . | . | . | 58 | /
Cc1cccc(Cn2cnc3c(nnn3Cc3ccccc3F)c2=O)c1 | 2.8 | 52 | . | . | . | .
O=C1NC[C@H](Cc2ccccc2)N(CC2CCCCC2)C1=O | / | / | / | / | / | .
CC(C)OC(=O)c1c2nc3ccccc3nc2n2c1[nH]c(=O)c1ccccc12 | . | . | . | . | . | .
Cc1ccc(N=Cc2sc(O)c3ccccc23)cc1 | . | . | / | . | . | .
COc1cccc(-c2nnc(NC(=O)c3ccc(S(=O)(=O)N4CCOCC4)cc3)o2)c1 | . | . | / | . | . | .
COc1cccc(C(=O)N2CCN(C(=O)c3cccs3)CC2)c1OC | . | . | . | . | . | .
CCCOC(=O)c1ccc2c(c1)C(=O)N(c1ccccc1)C2=O | . | . | . | . | . | .
CC1CCC(C(C)C)C2=C1C(C#N)(C#N)C(C#N)(C#N)C(c1ccccc1)N2 (configuration not stated) | . | . | / | . | 70 | .
CCOC(=O)C(C(=O)OCC)C(Nc1ccc(Br)cc1)c1ccccc1 (configuration not stated) | . | . | / | . | . | .
